Among the data in PubChem BioAssay (EPA / NIEHS) are outcome and AC50 values, retold here.

Activity calls are given as the source filed them. The calls were made as follows: active = hit-call score of the fitted dose curve at least 0.9, where 1 is the maximum; inactive = score below 0.9.

As a reminder, the AC50 is the midpoint of the concentration-response curve, whichever way the signal moves.

The nature of this assay: ATG_GLI_CIS: Attagene CIS-FACTORIAL HepG2 Assay for human Zinc Finger Protein GLI1 (AID 2282945). As to conditions: HepG2, Attagene cis-factorial reporter mRNA, GLI element; actives raise or lower the signal. The method, then: ATG_CIS is a cell-based, multiplexed-readout assay that uses HepG2, a human liver cell line, with measurements taken at 24 hours after chemical dosing in a 24-well plate.ATG_GLI_CIS is one of 52 assay component(s) measured or calculated from the ATG_CIS assay. It is designed to make measurements of mRNA induction, a form of inducible reporter, as detected with fluorescence intensity signals by Reverse transcription polymerase chain reaction (RT-PCR) and Capillary electrophoresis technology.Data from the assay component ATG_GLI_CIS was analyzed into 1 assay endpoint. This assay endpoint, ATG_GLI_CIS, was analyzed with bidirectional fitting relative to DMSO as the negative control and baseline of activity. Using a type of inducible reporter, measures of mRNA for gain or loss-of-signal activity can be used to understand the reporter gene at the transcription factor-level as they relate to the gene GLI1. Furthermore, this assay endpoint can be referred to as a primary readout, because this assay has produced multiple assay endpoints where this one serves a reporter gene function. To generalize the intended target to other relatable targets, this assay endpoint is annotated to the dna binding intended target family, where the subfamily is zinc finger.
Human liver HepG2 cells are transiently transfected with multiple reporter transcription units (MRTUs) in 6-well plates using FuGene 6 reagent (Roche; 3 ml FuGene/1 mg DNA). The MRTU constructs are regulated by a cis-regulating element (promoter). […] A major difference between the CIS and TRANS system is that in CIS activities of endogenous TFs are measured, whereas the TRANS assay evaluates changes in activities of exogenous, chimeric NR-Gal4 proteins. […] At the end of 24 hour incubation, total RNA was isolated using TriZol reagent (Invitrogen). The isolated RNA is then reverse-transcribed using oligo(dT) primer and Mo-MLV reverse transcriptase (Invitrogen) with DNAse I (Ambion) treatment for 30 min. The one-tenth of the produced cDNA was amplified by PCR using Taq DNA polymerase (Invitrogen) and two reporter sequence-specific primers. The PCR products were fluorescently labeled by primer extension with 6-arboxyfluorescein (6-FAM) 5'-labeled reporter sequence-specific primer (2 min at 95 C, 20 s at 68 C and 10 min at 72 C) and these products were digested with 5U of HpaI (New England Biolabs) for 2h at 37 C. The fragments were purified using Qiaquick PCR columns (Qiagen), analyzed on an ABI 3130xL genetic analyzer (Applied Biosystems) with peak positions identified by using a set of X-rhodamine (ROX)-labeled MapMarker1000 molecular weight standards (BioVentures). The raw capillary electrophoresis data was processed using Attagraph software (Attagene).
For `O=Nc1ccc(O)cc1`, the result was inactive.
For `O=C1Nc2ccccc2C1(c1ccc(O)cc1)c1ccc(O)cc1`, the AC50 is 70.8 µM (active).
For `C=C1C2CCC(C2)C1(C)C` (stereo not given), the molecule was called inactive.
On the same count and under the same terms, with `O=c1[nH]nc(-c2ccc([N+](=O)[O-])o2)o1` the entry was “inactive”; with `CC(=O)OCC(C)OC(C)=O` (stereo not given), “inactive”; with `CCCCCCCCO[C@@H]1O[C@H](CO)[C@@H](O)[C@H](O)[C@H]1O`, “inactive”.
For `CCC(CO)CO`, the call was inactive.
The same measure, in the same setting: with `Cc1ccc2oc(=O)ccc2c1` the entry was “inactive”.
On the same count and under the same terms, with `CCCCCCCCCCC=CC#N` the entry was “inactive”; with `O=c1[nH]c(=O)c2[nH]c(=O)[nH]c2[nH]1`, “inactive”; with `C=CC(=O)OCCC(=O)O`, “inactive”.
The same measure, in the same setting: as for `CC1(C)S[C@@H]2[C@H](NC(=O)COc3ccccc3)C(=O)N2[C@H]1C(=O)O`, the entry is “inactive”; as for `COc1ccc(NC(C)=O)cc1N`, “inactive”; as for `CCCCCC/C=C\CCCCCCCC(=O)O`, “inactive”.
`CC(=O)[C@H]1[C@H](C#N)C[C@H]2[C@@H]3CC=C4C[C@@H](O)CC[C@]4(C)[C@H]3CC[C@@]21C`: the result was inactive.
The same measure, in the same setting: as for `c1c[nH]cn1`, the entry is “inactive”; as for `NC(=O)N=NC(N)=O`, “inactive”.
For `CC1(C)O[C@@H]2C[C@H]3[C@@H]4C[C@H](F)C5=CC(=O)CC[C@]5(C)[C@H]4[C@@H](O)C[C@]3(C)[C@]2(C(=O)CO)O1`, the molecule was called inactive.
With `CCCCCCCCCCCCCCCC[n+]1ccccc1`, the AC50 is 60.1 µM (active).
Take `COc1ccc(-c2coc3cc(O)ccc3c2=O)cc1`: the outcome was inactive.
Same read-out and setting: as for `O=S(=O)(O)c1ccc2cc(O)c(S(=O)(=O)O)cc2c1`, the entry is “inactive”; as for `Cc1ccc(C(C)(C)C)cc1`, “inactive”; as for `COc1cc(C)ccc1C(C)C`, “inactive”.
Same read-out and setting: with `CCOC(=O)c1ccc(N(C)C)cc1` the entry was “inactive”; with `c1ccc(CCCc2ccncc2)cc1`, “inactive”.
Same read-out and setting: as for `C1=CCCC1`, the entry is “inactive”.
Turning to `O=C(Nc1cccc(C(F)(F)F)c1)c1cc(Br)cc(Br)c1O`, the concentration at half-maximal activity (AC50) is 83 µM (active).
Turning to `CCCCCCCCCCCCCCCC[N+](C)(C)CC`, the molecule was called inactive.
On the same count and under the same terms, with `O=C(O)c1cc(Cl)cc([N+](=O)[O-])c1Cl` the entry was “inactive”.
In the case of `O=C1C=CC(=O)O1`, the molecule was classed as inactive.
Same read-out and setting: with `COC(=O)/C=C\C(=O)O` the entry was “inactive”; with `COc1c2ccoc2cc2oc(=O)ccc12`, “inactive”; with `CCO[Si](C)(OCC)OCC`, “inactive”.
For the molecule `[Cl][Bi]([Cl])([c]1ccccc1)([c]1ccccc1)[c]1ccccc1`, the call was inactive.
Same read-out and setting: as for `Cc1ccc(N)c([N+](=O)[O-])c1`, the entry is “inactive”; as for `C=CC(=O)NC(C)(C)CS(=O)(=O)O`, “inactive”.
On to `O=C1CCCC1`, for which the molecule was classed as inactive.
On the same count and under the same terms, with `CC(C)=CCC/C(C)=C\C#N` the entry was “inactive”.
Consider `C=C(C)[C@H]1CC=C(C)CC1`, for which the result was inactive.
The same measure, in the same setting: with `CCOc1nc(F)cc2nc(S(=O)(=O)Nc3c(Cl)cccc3C(=O)OC)nn12` the entry was “inactive”.
